# Compound activity from PubChem BioAssay.
# The entries come from a sample that favours hits as a whole.
# CHX counter = counter-screen hit for Shiga toxin inhibitors, cycloheximide; cell reporter, cycloheximide protein synthesis inhibition counterscreen; max response, %; actives 12% (n = 300,000); in the data active = max response mostly above about 13%, no sharp cut-off; inactive = mostly below about 14%; note: read at 38.3 µM for the half of the compounds with a filed dose; 0% is about no effect
# Marburg entry inh = blocks Marburg virus binding to or entry into cells; actives 1.8% (n = 300,000); Marburg virus pseudotyped entry inhibition, cell reporter; Potency, µM (doses to about 37.8 µM), for the others: at the highest dose activity change, negative = inhibition, most hits filed as inhibitors; calls by dose curve; tested in HEK293 cells; note: potency is the fitted concentration of half-maximal effect; % is set by controls: 0 for no effect and ±100 for the full control effect
# LASV entry inh = inhibitors of Lassa virus binding or cell entry; Lassa virus pseudotype entry inhibition, cell reporter; Potency, µM (top dose mostly 37.9 µM), for inactives: at the top dose activity change, negative = inhibition, most hits filed as inhibitors; actives 1.2% (n = 300,000); calls by dose curve; tested in HEK293 cells; note: potency is the fitted concentration of half-maximal effect; % is set by controls: 0 for no effect and ±100 for the full control effect; nearly all actives have a fitted effect of over 50% in size
# Vaccinia Venus = vaccinia inhibition (Venus reporter); Potency, µM (titrated, usually from 36.5 µM), without a hit: at the top dose activity change, negative = inhibition, usual class: inhibitors; Vaccinia virus Venus reporter expression, fluorescence; actives 0.46% (n = 330,000); calls by dose curve; tested in A549 cells; note: potency is the fitted concentration of half-maximal effect; % is set by controls: 0 for no effect and ±100 for the full control effect; nearly all actives have a fitted effect of over 30% in size
# Vaccinia mCherry = vaccinia inhibition (mCherry reporter); Vaccinia virus mCherry reporter infection, fluorescence; actives 0.63% (n = 310,000); Potency, µM (top dose mostly 36.5 µM), for inactives: at the highest dose activity change, negative = inhibition, hits mostly inhibitors; AID 720579; calls by dose curve; tested in A549 cells; note: potency is the fitted concentration of half-maximal effect; % is set by controls: 0 for no effect and ±100 for the full control effect; nearly all actives have a fitted effect of over 35% in size
# Shiga toxin inh = blocks Shiga toxin action in Vero cells | Vero cells, Shiga toxin protein synthesis inhibition reporter | inhibition, % at 38.7 µM | actives 9.2% (n = 290,000) | AID 2315; in the data active = inhibition mostly above about 28%, no sharp cut-off; inactive = mostly below about 43%; note: 0% is about no effect
# Numbers without * were called inactive; i = inactive; ? = inconclusive; . = no result given; [ ] = remark or other dose.
SMILES,CHX counter,Marburg entry inh,LASV entry inh,Vaccinia Venus,Vaccinia mCherry,Shiga toxin inh
CC(=O)c1ccc(NC(=O)COC(=O)c2ccccc2Sc2ccccc2C#N)cc1,15*,20%,?,.,.,2
C=CCc1cccc(/C=N/NC(=O)c2ccccc2Br)c1O,10,.,.,.,.,50*
N#CCOC(=O)/C=C/c1ccc2c(c1)OCO2,22*,?,-24%,5%,i,67
Cc1nn2c(-c3ccccc3)ccnc2c1-c1ccccc1,49*,?,?,.,.,94*
CCOc1ccc2ncc(S(=O)(=O)c3ccccc3)c(N3CCN(c4ccc(OC)cc4)CC3)c2c1,-5,?,?,-29%,-5%,-1
CC(=O)Nc1ccc(NC(=O)CSc2nnc(NC(=O)C3CC(=O)N(c4ccc(F)cc4)C3)s2)cc1 (stereo not drawn),-3,29%,3%,-11%,0%,-1
Cc1oc(-c2cccc(Cl)c2)nc1CN1CCC(C(=O)NC(C)C)CC1,.,25%[46.1 µM],?,-11%,-9%,.
CCN(C(=O)C(=O)c1c(C)[nH]c2ccccc12)c1ccccc1,.,.,.,-17%,-5%,.
CCOC(=O)c1sc2ccccc2c1OC(=O)c1ccc(C)cc1,5,-26%,4.5µM*,-5%,-13%,-5
CCOC(=O)c1c(NC(=O)c2noc(C)c2[N+](=O)[O-])sc(C(C)=O)c1C,12,?,5%[46.1 µM],-16%,i,-14
Cc1ccc(NCc2ccccc2OCc2ccccc2F)cc1,18*,?,-27%,.,.,27*
CC(C)CO/N=C1\C[C@@H](O)[C@@H](O)[C@@H]2[C@@H]3C(=O)N(Cc4ccccc4)C(=O)[C@@H]3CC[C@H]12,.,1%[14.2 µM],.,.,.,.
CCOc1ccc(NC(=O)Cn2c(=O)n(Cc3ccc4c(c3)OCO4)c(=O)c3ccc(C(=O)NC4CCCCC4)cc32)cc1,.,4%[46.1 µM],15%[46.1 µM],-22%,-9%,.
CN(C)CC(C(=O)c1ccccc1)c1ccccc1 (stereo not drawn),-4,6.3µM*,8.9µM*,10µM*,14µM*,-16
O=C(NC(=S)Nc1ccc(Cc2ccncc2)cc1)c1ccccc1,37*,?,?,-21%,-12%,34
Cc1ccsc1/C=N/Nc1nc2ccccc2s1,70*,?,?,-18%,-23%,146*
CCc1nnc(NC(=O)C2CCCCC2)s1,39*,-3%,17%,.,.,13
CSc1nnc(NC(=O)C2CCCCC2)s1,-2,.,.,-3%,11%,-3
O=C(Nc1nnc(SCC(=O)N2CCOCC2)s1)c1ccccc1,22*,-39%,?,5%,6%,13
COc1ccc2cc(CCNC(=O)c3ccc(S(=O)(=O)N4CCOCC4)cc3)c(=O)[nH]c2c1,8,25%,?,-23%,-4%,-4
Cc1cc(C2=NNC(=NC3CC3)SC2)c(C)n1Cc1ccco1,95*,?,?,-19%,-9%,137*
CC1CN(c2ccc([N+](=O)[O-])c(NCCOc3ccccc3)c2)CCN1 (stereo not drawn),-2,?,26%[46.1 µM],11µM*,?,-12
COc1cccc(CC(Cc2nc3ccccc3[nH]2)c2nc3ccccc3[nH]2)c1 (stereo not drawn),35*,-29%[46.1 µM],-6%,2%,-12%,30
CN(Cc1ccco1)S(=O)(=O)c1ccc(CN2C(=O)c3cccnc3C2=O)s1,-4,.,.,.,.,-6
CCC1CCCCN1c1ccc([N+](=O)[O-])cc1/C=N/NC(=O)Cn1c2ccccc2c(=O)c2ccccc21 (stereo not drawn),-2,0.89µM*,-4%,-15%,-16%,21
SMILES,CHX counter,Marburg entry inh,LASV entry inh,Vaccinia Venus,Vaccinia mCherry,Shiga toxin inh
Cc1cccc(C(=O)c2c(N)sc3c2CCC(C)C3)c1 (stereo not drawn),59*,1%,11%,-16%,-9%,126*
Cc1ccnc(Nc2nc(-c3ccc(Cl)cc3)cs2)c1,38*,?,4%[46.1 µM],-2%,?,42*
O=C1CCCc2nc(N3CCCCC3)sc21,30*,?,22%,-15%,.,51*
C=C(C)C(=O)OC1(C(F)(F)F)Oc2cc(C)ccc2NC1=O (stereo not drawn),56*,?,-20%,-17%,-23%,93*
COc1ccc(S(=O)(=O)N2c3cc(Cl)ccc3Oc3nc4ccccc4nc32)cc1,17,-10%,-8%,?,.,50*
c1cncc(OC2CCN(Cc3ccc4c(c3)CN(Cc3nc5ccccc5s3)CCO4)CC2)c1,.,.,.,8%,-9%,.
CCOc1ccc(NCc2nc3ccccc3n2CCOc2ccccc2)cc1,38*,?,?,?,-26%,61*
CC(=O)c1ccc(N2CCN(c3ccccc3O)CC2)c([N+](=O)[O-])c1,6.0*,?,11%,-16%,?,2
Cn1nc(C(=O)Nc2nc(-c3ccc(F)cc3)cs2)ccc1=O,-1,.,.,.,.,-3
CC(=O)c1ccc(NC(=O)c2nc(-c3ccccc3)n(-c3ccccc3Cl)n2)cc1,.,-26%[46.1 µM],-2%[46.1 µM],-6%,-21%,.
CC(=O)c1cc(C#N)c(SCc2ccc(F)cc2)nc1C,6,13%[46.1 µM],13%,-21%,.,74
CC(=O)Nc1ccc(S(=O)(=O)N(C)c2ccc(OCC(=O)Nc3ccccc3C(C)=O)cc2)cc1,.,?,-22%,-13%,-4%,.
O=C(O)c1ccc2c(c1)C(=O)N([C@H](Cc1ccc(F)cc1)C(=O)O)C2=O,5,.,.,.,.,15
COc1cc(=O)n2c(c1C(=O)NCc1ccco1)CCN(Cc1ccc3ccccc3c1)CC2,.,.,.,-12%,i,.
O=C(CN1C(=O)/C(=C/c2c(F)cccc2Cl)Oc2ccccc21)NCc1ccco1,39*,.,.,.,.,77*
Cc1ccc2c(=O)cc(C(=O)Nc3ccc(S(=O)(=O)N4CCCCCC4)cc3)oc2c1,.,1%[46.1 µM],22%[46.1 µM],-4%,2%,.
CC(C(=O)NC1C=CS(=O)(=O)C1)N1C(=O)/C(=C/c2cccc(Cl)c2)SC1=S (stereo not drawn),9,.,.,.,.,20
CN(C)C(=O)c1c(NC(=O)c2ccco2)sc2c1CCCCC2,16*,-5%,11%,-4%,.,29
C/C(=N\NC(=O)c1nn(C)cc1Br)c1ccncc1,55*,2%,18%,6%,-14%,92*
Cc1cc2c(s1)c1cnn(Cc3ccc(F)cc3)c(=O)c1n2C,10,.,.,.,.,4
O=S(=O)(Nc1cccc(-c2ccc(N3CCOCC3)nn2)c1)c1ccc(F)cc1F,.,.,17%[46.1 µM],-10%,-12%,.
Cc1ccc(-c2onc3ccc(Br)cc23)cc1,11,18%[46.1 µM],8%[46.1 µM],-8%,-5%,-4
Cc1nc(C(=O)NNC(=O)Nc2ccccc2)cs1,13*,10%,23%,-13%,i,18
O=C(OCC(=O)c1cccc2ccccc12)c1ccc(CO)cc1,42*,16%,?,-14%,-17%,77*
CCOC(=O)c1c(NC(=O)COC(=O)c2cccc([N+](=O)[O-])c2)sc(C(=O)N(C)C)c1C,.,.,.,-12%,i,.
CC(=O)c1cccc(NC(=O)CN(c2cc(C)cc(C)c2)S(=O)(=O)c2c(C)noc2C)c1,.,-20%[46.1 µM],-3%[46.1 µM],1%,-7%,.
Cc1cc(C(=O)Nc2ccc(S(=O)(=O)N3CCCC3)cc2)no1,-2,-16%,19%,-7%,-2%,31
CCc1ccc(NC(=S)N2CCCCCCC2)cc1,56*,5%[46.1 µM],-2%,-14%,-11%,68*
COC(=O)c1ccc(C2OCC(C)(C)CO2)cc1,49*,?,-1%,-10%,-4%,150*
